Only a selection was taken, and hits are over-represented in it overall.
Pf Dd2 inh: blocks in vitro growth of P. falciparum Dd2; hit rate 4.3% among 120,000; Potency, µM (series often up to 28.9 µM), usual class: inhibitors; P. falciparum Dd2 growth, SYBR Green, 72 h; active = well fitted inhibition curve with a large enough effect; note: nearly all actives have a fitted effect of over 65% in size
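Infected erythrocytes (Dd2, 0.3% parasitemia, 2.5% hematocrit final) are added to compound in RPMI-1640/Albumax II medium, grown 72 h at 37C in low oxygen, then lysed with saponin/Triton-X containing SYBR Green and read by fluorescence.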
A number is an active result; . = inactive.

SMILES	Pf Dd2 inh
O=C(NCCc1noc(C2CC2)n1)Nc1cccc(C(F)(F)F)c1	.
COCCN1CCC(N2CCN(S(=O)(=O)c3ccc(C)cc3C)CC2)C1=O (centres undefined)	.
CC(C)(C)CC(=O)N1CCC(O)(c2csc(CN3CCc4ccccc4C3)n2)CC1	.
COC(=O)c1c(NC(=O)c2cccc(OC)c2)sc2c1CCC(C(C)(C)C)C2 (centres undefined)	.
NC(=O)c1ccc(Nc2cnc3ccc(-c4ccccc4)nn23)cc1	.
COCCOC1CN(C2CCN(S(=O)(=O)c3ccccc3)CC2)C12CCCCC2 (centres undefined)	.
COc1ccc(CN2CCCC3(C2)C(=NC2CCCCC2)NC(=O)N3c2cccc(OC)c2)cc1 (centres undefined)	8.9µM
COc1cccc(NC(=O)NC[C@H]2O[C@@H](CC(=O)N3CCc4ccccc43)[C@H](O)[C@@H]2O)c1	.
CC1=C[C@@H](CN)[C@H](C(C)C)C[C@H]1Cc1nc2ccccc2[nH]1	.
